High-throughput results from PubChem BioAssay.
Rows were chosen to be rich in hits. Some 2.3% of all compounds tested hit in one or more screens of this group.
M1 ag = human M1 muscarinic receptor agonists, primary screen, Fluo-8 calcium fluorescence, CHO-K1 cells, HTS; AID 588814, 2011; actives 0.33% (n = 360,000); Muscarinic acetylcholine receptor M1 (Homo sapiens), P11229; activation, % at 3 µM; CHO-K1 hM1, agonist mode; 0% DMSO, 100% acetylcholine EC100;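 active means activation above the run's mean compound activation plus 3 SD, cut at about 16% in these data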;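 further: peak over basal fluorescence ratio within a 140 s kinetic read after compound addition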
Target sequence (P11229 whole entry, looked up): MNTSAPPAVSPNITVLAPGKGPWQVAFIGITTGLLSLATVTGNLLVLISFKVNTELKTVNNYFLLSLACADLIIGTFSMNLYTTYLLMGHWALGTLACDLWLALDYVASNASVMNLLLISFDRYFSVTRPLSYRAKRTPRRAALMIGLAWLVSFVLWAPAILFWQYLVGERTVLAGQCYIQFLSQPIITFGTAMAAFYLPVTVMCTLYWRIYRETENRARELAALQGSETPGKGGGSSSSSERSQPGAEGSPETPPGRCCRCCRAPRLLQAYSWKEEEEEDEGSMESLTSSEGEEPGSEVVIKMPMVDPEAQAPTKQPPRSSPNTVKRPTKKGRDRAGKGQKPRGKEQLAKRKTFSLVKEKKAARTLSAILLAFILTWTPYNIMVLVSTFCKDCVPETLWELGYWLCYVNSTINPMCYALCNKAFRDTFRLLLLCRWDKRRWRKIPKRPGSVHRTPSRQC
M1 PAM parental = nonselective calcium activators in parental CHO-K1 cells, primary screen, counter-screen for M1 PAM project, cell-based, Fluo-8 calcium fluorescence, full deck, 1536-well. activation, % at 3 µM. AID 602247, 2012. actives 0.02% (n = 360,000). ATP EC20; 0% at ATP EC20, 100% at ATP max;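 active means activation above the run cutoff, the mean activation of all test compounds plus 3 SD, cut at about 40% in these data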;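 further: peak over basal fluorescence ratio in a 140 s read after ATP addition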
CHO-K1 Ca ag = counter-screen for M1 agonists: effect in parental CHO-K1 cells | Fluo-8 calcium fluorescence; scaled to maximal ATP response, vehicle zero | activation, % at 3 µM | actives 0.48% (n = 360,000) | AID 602248, 2012; in the data active means activation above about 15%;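 further: untransfected CHO-K1 host cells lacking M1 receptor as counterscreen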
M1 PAM = human M1 muscarinic receptor positive allosteric modulators, primary screen, CHO-K1 cells, Fluo-8 calcium fluorescence, 1536-well; actives 0.088% (n = 360,000); AID 588819, 2011; CHO-K1 hM1, ACh EC20; 0% = ACh EC20, 100% = maximal ACh; Muscarinic acetylcholine receptor M1 (Homo sapiens), P11229; activation, % at 3 µM; in the data active means activation above about 19%, passing the limit was not always enough
CHO-K1 Ca antag = nonselective inhibitor or artifact in parental CHO-K1 cells | ATP-induced calcium, Fluo-8 fluorescence | inhibition, % at 3 µM | actives 0.6% (n = 360,000) | AID 602250;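 active means inhibition above a per-plate cutoff, the plate's mean sample inhibition plus 3 SD, cut at about 24% in these data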
M1 antag = human M1 muscarinic receptor antagonists, primary screen, CHO-K1 cells, Fluo-8 calcium fluorescence, 1536-well; Muscarinic acetylcholine receptor M1 (Homo sapiens), P11229; CHO-K1 hM1, ACh EC80 antagonist; inhibition, % at 3 µM; actives 1.3% (n = 360,000);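 active means percent inhibition above its own plate's cutoff, namely the mean of that plate's compound wells plus 3 SD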;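 further: peak over basal fluorescence ratio during 140 s after agonist addition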
Each line names hits and unclear results; the compound was inactive in the other large screens.

C#CCN(C[C@H]1[C@H](OC(=O)NCCCCCC)[C@H](OC(=O)NCCCCCC)C[C@@H](C(=O)OC)[C@H]1C(=O)OC)S(=O)(=O)c1ccc(C)cc1	none
O=C(Nc1cccc(C(=O)Nc2cccc(Br)c2)c1)c1ccccc1	CHO-K1 Ca antag 25
C=CCN(c1ccccc1OC)S(=O)(=O)c1cccc(C(=O)OCC(=O)c2c(N)n(C)c(=O)n(C)c2=O)c1	M1 antag 31.4
CCN1CCN(c2ccc(S(=O)(=O)N3CCCC3)cn2)CC1	M1 antag 36
CCOC(=O)[C@]12CCC=C1N(Cc1cccc3ccccc13)C(=O)[C@H](CC(=O)NCCc1ccccc1OC)C2	none (no result: M1 ag, M1 PAM, M1 antag)
CCOC(=O)c1coc(C(=O)OCC)c1C(=O)OCC	none
CCOc1ccccc1N1CCN(C(=O)c2cc(-c3cccnc3)nc3c(Cl)cccc23)CC1	none
Nc1nc(Cl)cc(N2CCC(c3cc(-c4ccc(Cl)cc4)n[nH]3)CC2)n1	CHO-K1 Ca ag 20.6, M1 antag 37.9
CCN(CC)c1ccc(/C=C(/C#N)C(=O)NCc2ccccc2)o1	M1 ag 16, CHO-K1 Ca ag 27
CN(CC1CCCN(CCc2ccc(Cl)cc2)C1)C(=O)c1ccc2nc[nH]c2c1 (stereo unspecified)	M1 antag 48
COCc1ccc(C(=O)N(C)CC2CCCN(CCc3ccc(OC)cc3)C2)o1 (stereo unspecified)	M1 antag 52
Cc1cccc(OCC(=O)N(Cc2ccccc2)c2c(N)n(Cc3ccccc3)c(=O)[nH]c2=O)c1	M1 PAM 22.8
COC(=O)c1ccc(CN2CCN(Cc3ccccc3)C(CCO)C2)cc1 (stereo unspecified)	none
CS(=O)(=O)c1ccc2nc(NC(=O)Nc3cccc(Cl)c3)sc2c1	CHO-K1 Ca ag 15.7, M1 antag 32.6
CC(C)(C)NC(=O)NC(=O)CN1C(=O)NC(c2ccccc2)(c2ccccc2)C1=O	none
CCC(C)[C@@H](NC(=O)OC(C)(C)C)c1nnc(S(=O)(=O)Cc2cccc(C)c2)o1 (stereo partly specified)	CHO-K1 Ca antag 26
O=C(c1cc(C2CC2)nn1-c1ccccc1)N1CCN(S(=O)(=O)c2cccc(F)c2)CC1	M1 antag 29.8
Cc1ccc(S(=O)(=O)CC2CSc3nc(N)cc(=O)n32)cc1 (stereo unspecified)	none
COc1ccc(CCNC(=O)c2cc(-c3ccccn3)nc3c(Cl)cccc23)cc1OC	none
CN(C)S(=O)(=O)c1cccc(NC(=O)c2cccc(S(=O)(=O)N3CCCCCC3)c2)c1	M1 antag 33
c1ccc(N2CCN(Cc3ccc4c(c3)OCO4)CC2)nc1	none
N#Cc1ccc(C(=O)Nc2nnc(-c3cccs3)o2)cc1	none
O=C(O)CC(Cc1ccccc1)c1ccc2c(c1)OCO2 (stereo unspecified)	CHO-K1 Ca antag 33
CCOC(=O)c1cc(C#N)c(SCC(=O)c2cc(C#N)c(SC)nc2C)nc1C	none
CC(C)(C)c1ccc(-c2cn(-c3ccc(Br)cc3)c3[n+]2CCCS3)cc1	M1 antag 79
Cc1cc2c3c([nH]c2cc1S(=O)(=O)NCc1ccc(CN2CCCCCC2)o1)CCCC3=O	M1 antag 85
CCNC(=O)NCc1c(C)c(C)n(Cc2ccccc2)c1-n1cccc1	none
CCOC(=O)N1CCC(N2CCCC(C(=O)c3cc(C)c(OC)c(C)c3)C2)CC1 (stereo unspecified)	M1 antag 78
Cc1c(NC(=O)c2ccccc2NS(=O)(=O)c2ccc(F)cc2)c(=O)n(-c2ccccc2)n1C	none
CC(C)(CC(=O)N1CCN(c2ccc(Cl)cc2)CC1)CC1=NS(=O)(=O)c2ccccc2N1	M1 antag 30.2
Cc1cc(C)c2c(=O)n(CC(=O)Nc3ccc(Br)c(C)c3)sc2n1	none
O=C(O)c1ccc(-c2ccc(/C=N/Nc3ccc([N+](=O)[O-])cc3)o2)cc1	M1 ag 18
CCN1CCN(c2ccc(N3CCN(S(=O)(=O)c4cc([N+](=O)[O-])ccc4C)CC3)nn2)CC1	M1 antag 40
O=C1[C@H]2[C@@H](c3ccc(F)cc3)N3C(=O)N(c4cccc(Br)c4)C(=O)[C@@]3(Cc3ccc(Cl)cc3)[C@H]2C(=O)N1C1CCCCC1	M1 PAM 27
Cc1cc(C)c2oc(C(=O)N3CCN(C)CC3)cc(=O)c2c1	M1 PAM 32
CC(Oc1ccccc1)C(=O)N1CCc2ccccc2C1 (stereo unspecified)	none
COc1cccc(CNc2nc(NCc3ccccc3)nc3ccsc23)c1	CHO-K1 Ca ag 29, M1 antag 46
COc1ccccc1NC(=O)N1CCc2[nH]c3ccc(F)cc3c2C1	M1 ag 26.3
COc1ccccc1C(=O)NC(=O)COC(=O)c1cccc(C)c1O	CHO-K1 Ca ag 15.1
COc1ccc(Cl)cc1C(=O)NCCN(C)C	none
COc1ccc(OC)c(/C=N/NC(=O)CCN2CCN(C(c3ccccc3)c3ccccc3)CC2)c1	M1 antag 48.0
O=C(CN1CCCCC1)Nc1ccccc1	none
COc1ccc(NC(=O)c2ccc(COc3ccccc3)o2)c(OC)c1	M1 PAM parental 42
O=C(NCC1OCCc2ccccc21)c1cc(COc2ccc(F)cc2Cl)on1 (stereo unspecified)	none
COc1ccc(S(=O)(=O)N2CC(C)N(C(=O)N3CCOCC3)C2)cc1 (stereo unspecified)	none
CC(CCCN(C)C)C(Cc1ccccc1)c1ccccc1 (stereo unspecified)	M1 antag 80
CC(C)CNc1nc(SCC(=O)Nc2ccccc2)nc(N2CCOCC2)n1	none
O=C(CSc1n[nH]c(=O)[nH]c1=O)NC1CC1	none
Cc1cccc(NC(=O)C(=O)NCC2CCCN2S(=O)(=O)c2cccs2)c1 (stereo unspecified)	none
COc1ccc(-c2cc3c(=O)n(CC(=O)NCc4ccccc4F)ncn3n2)cc1	CHO-K1 Ca antag 26
